Rows were chosen to be rich in hits. Some 2.6% of all compounds tested hit in one or more screens of this group.
Shn3 inh set2 = inhibitors of Schnurri-3 3'UTR reporter in osteoblasts; AID 588674; inhibition, % at 12.5 µM; 360,000 tested, 0.52% active; Clone20 osteoblast Shn3 3'UTR firefly luciferase, 24 h;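 active means mean inhibition of at least 75% with every replicate also reaching 75%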;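 further: 0% = median of neutral control wells and 100% = pilot-screen positive control compound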
HIF-2a inh = inhibitors of HIF-2a; 360,000 tested, 0.72% active; AID 624352; inhibition, % at 18.8 µM; 786-0 RCC cells HIF-2a reporter, luciferase luminescence, overnight;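 active means inhibition of the luminescence signal of 40% or more relative to plate controls, in a single-dose primary screen at 18.75 µM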
KKLEB cytotox = counter-screen for CF NF-kB inhibitors: cytotoxicity. KKLEB CF airway cells viability, ATPlite luminescence, overnight; stronger effect = lower value; cells stimulated with P. aeruginosa culture filtrate. 360,000 tested, 0.36% active. activity change (cytotoxicity), % at 5 µM;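 active means corrected activity change at or below -50% at 5 µM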
CF NFkB block = cystic fibrosis NF-kB activation inhibition; KKLEB NF-kB-GFP reporter, PAF-induced, GFP fluorescence overnight; inhibition, % at 5 µM; 360,000 tested, 0.86% active; AID 588850;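 active means at least 50% inhibition at 5 µM, scaled per plate between neutral and stimulator controls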;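 further: PAF is a Pseudomonas aeruginosa culture filtrate used as stimulus; plate controls were PAF-stimulated DMSO wells for no effect and unstimulated DMSO wells for full effect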
Peg3 promoter = Peg3 promoter activity inhibition; HeLa PEG-Prom luciferase reporter, luminescence, overnight; inhibition, % at 20 µM; 360,000 tested, 1.7% active; AID 588405;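 active means inhibition of at least 50% at 20 µM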
Numbers without * were called inactive; . = no result shown; ! = not active in a repeat.

SMILES	Shn3 inh set2	HIF-2a inh	KKLEB cytotox	CF NFkB block	Peg3 promoter
CCCCCCCCOC(=O)c1c(CSC(=N)N)n(C)c2cc(Br)c(OC(C)=O)cc12	-13	0	22	16	98*
COc1cccc(-n2nnnc2SCC(=O)Nc2ccccc2OC)c1	9	11	-5	16	11
Cc1ccc(CNC(=O)COc2ccc(S(=O)(=O)N3CCCC3)cc2)cc1	-1	11	4	-11	12
CCCCCc1ccc(-c2ccc(/C=C/C(=O)O)cc2)nc1	21	74*	-2	14	2
Cc1nn(C)c(Cl)c1CN1CCC(CO)(CCOc2ccccc2)CC1	36	5	-1	0	7
Nc1ccc(Oc2ccccc2-c2ccccc2)cc1	.	91*	6	0	49
Cc1cccc(-c2nc3c(c(SCC(=O)N4CCOCC4)n2)Cc2c(CO)cnc(C)c2O3)c1	13	15	15	12	68*
NC(=O)c1cccc(Nc2nc(C(N)Cc3ccc(C(F)(F)F)cc3)cs2)n1 (stereo not drawn)	33	-14	-10	-11	27
COc1ccc(CNn2c(-c3cccs3)nc3ccccc3c2=O)cc1OC	-16	-3	-13	-14	53*
N/C(=N\S(=O)(=O)c1cccs1)c1ccccc1	4	8	-5	-2	3
CCn1cc(C(C)NC(=O)Nc2ccc3c(c2)OCO3)c(C)n1 (stereo not drawn)	-1	-27	-4	-8	-14
CCCCCCCCCCCC1N=C(N)NC(CCCO)=C1C(=O)OC (stereo not drawn)	25	38	-4	7	96*
Cc1ccc(C(=O)OCC(=O)NCc2ccco2)cc1	4	-4	1	0	-12
CCCN1CCC(N(CCc2ccccc2)Cc2ccccc2)CC1	-3	9	-13	-10	-4
Cc1ccc(N=c2ssnc2Cl)cc1	88*	-17	13	-11	-42
CNc1nc(NCc2ccc(C)cc2C)c2sccc2n1	32	8	-4	-22	4
CCN1CCN(Cc2ccc(NC(=O)c3cc(NC(=O)c4nccnc4N)cc(OC)c3)cc2C(F)(F)F)CC1	-38	-21	-16	42	1
O=C(NCCc1ccccc1)Nc1ccc(Cl)cc1	-46	-186	1	-8	-330
Cc1cc(OCC(=O)OCC(=O)NCc2cccs2)ccc1Cl	-33	4	-19	-17	1
CCCCC(=O)Nc1ccc(C(N)=O)cc1	22	-17	0	8	-23
O=c1c(Cc2ccc(F)cc2)c(O)ccn1CCCN1CCOCC1	12	12	7	-23	8
COc1cc(NC(=O)CSc2nc(C3CC3)nc3ccccc23)cc(OC)c1	0	16	-32	42	99*
O=C1[C@@H]2Cc3c([nH]c4ccccc34)C(c3cccc(Br)c3)N2C(=O)CN1C1CCN(Cc2ccccc2)CC1 (stereo partly drawn)	26	-28	-12	17	96*
CCCC/C=C1/CCC(CN(C)C)C1=O (stereo not drawn)	1	-5	12	-24	98*
COc1ccc(CNC(=O)c2cc3c(C)nc4ccccc4c3o2)c(OC)c1	90*	-2	-5	-6	11
COc1cccc(Nc2nc(C(N)CCc3ccccc3)cs2)n1 (stereo not drawn)	7	10	-30	41	109*
Cc1ccccc1N1C(=O)CC(Sc2nnc(-c3ccccc3)o2)C1=O (stereo not drawn)	76	-40	3	39	95*
CCCC(=O)NC1=C(Cl)C(=O)c2ccccc2C1=O	90*	95*	16	17	98*
CCN1C(=O)N2C[C@H]3CON(C)[C@H]3C[C@H]2c2ccccc21	-15	-5	-5	-32	9

Screens: PubChem BioAssay, several laboratories
